# The campaign covered roughly 23,000 compounds. About 30 (0.1%) showed an effect of 50% or more. The list comes from a sample in which strong results are over-represented; it also holds similar structures and randomly drawn compounds. Entries with a potency or affinity are not part of this list.
# System: Pseudomonas aeruginosa
# Details: Concentration 32 ug.mL-1; ASSAY_TEST Inhibition of Bacterial Growth; detection method Absorption (OD600); MEDIA CAMHB; plate type 384well; NBS; CORNING #3640; time 18 hr
row,Compound,Inhibition [%]
1,CCc1ccc(Nc2nc(N)c(-c3nc4ccccc4c(=O)n3-c3ccccc3)s2)cc1,12.66
2,N=C(Nc1ccccc1Cl)c1cscn1,77.11
3,N=C(Nc1ccccc1)c1cscn1,1.73

# Reference: ChEMBL document CHEMBL4513154, “CO-ADD screening of Jain University (India) compounds”
